Only a selection was taken, and hits are over-represented in it overall.
DENV2 CPE rescue – DENV2-induced cell death inhibition | DENV2-infected cells, cytopathic effect rescue, plate reader | CPE inhibition, % at 9.99 µM | 350,000 compounds, 1.7% hits | AID 651640; in the data active means CPE inhibition above about 20%, passing the limit was not always enough; inconclusive means no clear call, values can overlap the other calls; tested in BHK-21 cells;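 further: 0% = median of neutral control wells and 100% = median of positive control wells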
Rtt109 HAT inh – C. albicans Rtt109 histone acetyltransferase inhibition | 330,000 compounds, 0.16% hits | purified Rtt109/Vps75, ThioGlo CoA-SH fluorescence, 4 h | Q5AAJ8 | inhibition, % at 34.9 µM | AID 540336;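 active means inhibition of at least 50% in every replicate; inconclusive means best replicate reaches 50% inhibition but some replicates fall short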
Target sequence (Q5AAJ8 whole entry, looked up): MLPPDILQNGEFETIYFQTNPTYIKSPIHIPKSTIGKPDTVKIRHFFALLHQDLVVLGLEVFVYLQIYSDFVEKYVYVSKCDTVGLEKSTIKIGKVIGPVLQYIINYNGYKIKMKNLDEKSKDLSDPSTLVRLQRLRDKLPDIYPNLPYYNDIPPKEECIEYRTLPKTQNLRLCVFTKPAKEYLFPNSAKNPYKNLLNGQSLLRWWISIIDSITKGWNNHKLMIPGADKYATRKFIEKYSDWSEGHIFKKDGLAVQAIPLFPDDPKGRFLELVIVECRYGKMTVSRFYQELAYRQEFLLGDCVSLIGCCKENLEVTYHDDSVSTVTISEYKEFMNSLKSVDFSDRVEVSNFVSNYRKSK
N-glyco inh – blocks N-linked glycosylation in D54 reporter cells; reporter increase, % at 12.5 µM; D54 ERlucT glycosylation luciferase reporter, 24 h; percent of 100 nM tunicamycin response; 360,000 compounds, 0.23% hits; AID 588692;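 active means mean luciferase reporter signal, scaled so untreated is 0 and the glycosylation-blocking control 100, at or above a set limit in every replicate; inconclusive means mean reaches the limit but not every replicate does; inactive means mean below the limit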;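 further: luciferase carries N-glycosylation sites so blocking glycosylation raises the light; 0% = median of neutral control wells and 100% = median of 100 nM tunicamycin wells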
PglD inh – PglD (C. jejuni) enzyme inhibition; purified PglD enzyme, DTNB colorimetric CoA detection; inhibition, % at 12.5 µM; 360,000 compounds, 0.098% hits; AID 602405; in the data active means inhibition above about 16%, passing the limit was not always enough; inconclusive means no clear call, values can overlap the other calls
* = called active by the depositor; ! = a repeat was not active.

Screening C[C@@H]1CCCCO[C@@H](CN(C)C(=O)Nc2ccccc2)[C@H](C)CN([C@H](C)CO)C(=O)c2cc(NC(=O)Nc3ccc(C(F)(F)F)cc3)ccc2O1 returned DENV2 CPE rescue -14.
COCC(=O)N1CC2(C1)[C@H](c1ccc(-c3ccccc3)cc1)[C@H](CO)N2C(=O)COC was read as DENV2 CPE rescue -5.
For C[C@@H]1CN([C@H](C)CO)C(=O)c2cc(NS(C)(=O)=O)ccc2O[C@H]1CN(C)S(=O)(=O)c1ccc(F)cc1 the results were DENV2 CPE rescue -6 and PglD inh -11.
For C[C@]12C(=O)N(c3ccccc3)C(=O)N1[C@H]1c3ccccc3OC[C@@H]1[C@H]2c1ccccc1 the results were DENV2 CPE rescue 7, Rtt109 HAT inh -2, N-glyco inh -10 and PglD inh 6.
For C[C@@H]1CCCCO[C@@H](CN(C)S(C)(=O)=O)[C@H](C)CN([C@@H](C)CO)C(=O)c2cc(NC(=O)Cc3ccccc3)ccc2O1 the results were DENV2 CPE rescue 52* and PglD inh 1.
Screening Cc1ccc(S(=O)(=O)N2C[C@@H]3[C@H]4CC[C@H](C4)[C@@H]3[C@@H](C)[C@@H]2c2ccn([Si](C(C)C)(C(C)C)C(C)C)c2)cc1 returned DENV2 CPE rescue 25*, Rtt109 HAT inh 7, N-glyco inh -4 and PglD inh 0.
`CNC[C@H]1Oc2c(NC(=O)c3cnccn3)cccc2C(=O)N([C@@H](C)CO)C[C@@H]1C` gave DENV2 CPE rescue 6 and PglD inh -2.
CCCC#Cc1cnc2c(c1)C(=O)N([C@H](C)CO)C[C@@H](C)[C@H](CN(C)C(=O)Nc1c(C)noc1C)O2 was read as DENV2 CPE rescue inconclusive and PglD inh 1.
Screening CO[C@H]1CN(C)C(=O)c2cc(NC(=O)c3ccc(Oc4ccccc4)cc3)ccc2OC[C@@H](C)NC[C@H]1C returned DENV2 CPE rescue 26* and PglD inh -3.
`O=C(CN1CCOCC1)N1CCCCN2[C@H](CO)[C@H](c3ccc(C#Cc4ccccc4F)cc3)[C@@H]2C1` gave DENV2 CPE rescue 48* and PglD inh -5.
For CC(=O)Nc1cccc(C(=O)OCC(=O)Nc2ccc(Cl)cn2)c1 the results were DENV2 CPE rescue 56*, Rtt109 HAT inh -2, N-glyco inh 1 and PglD inh -3.
`C[C@@H]1CN([C@H](C)CO)C(=O)c2ccccc2-c2ccccc2CO[C@H]1CN(C)S(=O)(=O)c1ccc(C(F)(F)F)cc1` gave DENV2 CPE rescue -11 and PglD inh 5.
O=C(C[C@@H]1CC[C@H]2[C@@H](COC[C@H](O)CN2S(=O)(=O)c2cccc(Cl)c2)O1)Nc1ccc(-c2ccccc2)cc1 was read as DENV2 CPE rescue inconclusive and PglD inh -2.
Screening O=C(O)C[C@H]1C[C@H]2c3cc(NC(=O)NC4CCCC4)ccc3O[C@H]2[C@@H](CO)O1 returned DENV2 CPE rescue 13 and PglD inh 1.
Screening CCCN(C)C[C@@H]1Oc2ncc(C#Cc3ccc(OC)cc3)cc2C(=O)N([C@@H](C)CO)C[C@@H]1C returned DENV2 CPE rescue 1 and PglD inh -1.
Screening O=C(NCC[C@@H]1CC[C@H](NC(=O)C2CCCC2)[C@@H](CO)O1)c1cnccn1 returned DENV2 CPE rescue 0 and PglD inh 2.
COC(=O)c1ccc2nc(C3CCCCC3)c(Cc3ccccc3OC)n2c1 was read as DENV2 CPE rescue 20*.
Screening CS(=O)(=O)N1CC2(C1)[C@H](c1ccccc1)[C@H](CO)N2Cc1ccccc1 returned DENV2 CPE rescue -7.
CCC(=O)Nc1ccc2c(c1)C(=O)N(C)C[C@@H](OC)[C@H](C)CN(C(=O)Nc1ccccc1F)[C@H](C)CO2 was read as DENV2 CPE rescue 0 and PglD inh -2.
Cc1cc(C)n2c(Nc3ccc4c(c3)OCCO4)c(CC(C)C)nc2n1 was read as DENV2 CPE rescue 46*.
CC(C)OC(=O)CCCNc1ccc([N+](=O)[O-])cc1[N+](=O)[O-] was read as DENV2 CPE rescue 53*, Rtt109 HAT inh 3, N-glyco inh -1 and PglD inh -5.
Cc1noc(C)c1NC(=O)Nc1ccc2c(c1)C(=O)N([C@@H](C)CO)C[C@H](C)[C@@H](CN(C)S(C)(=O)=O)OCCCC[C@H](C)O2 was read as DENV2 CPE rescue 4 and PglD inh 0.
For O=C(C[C@H]1CC[C@@H]2NC[C@H](O)COC[C@H]2O1)NCCc1ccccc1 the results were DENV2 CPE rescue 25* and PglD inh 8.
`O=S(=O)(c1cccs1)N1CCCCN2[C@H](CO)[C@H](c3ccc(C4=CCCC4)cc3)[C@@H]2C1` gave DENV2 CPE rescue 46* and PglD inh -2.
Screening Cc1cc(C(=O)N[C@@H](c2ccccc2)[C@]2(C)C[C@H]2[C@@H](C)C(=O)Nc2ccc3ccccc3c2)no1 returned DENV2 CPE rescue 77*, Rtt109 HAT inh -6, N-glyco inh 7 and PglD inh 3.
`O=C(NCc1cccs1)c1cccc(Nc2nc3ccc(Br)cc3[nH]2)c1` gave DENV2 CPE rescue 22*, Rtt109 HAT inh 4, N-glyco inh 1 and PglD inh 0.
For COc1ccc(C2C(C#N)=C(N)Oc3cc(N)ccc32)cc1 (centres undefined) the results were DENV2 CPE rescue 1, Rtt109 HAT inh 1, N-glyco inh 1 and PglD inh 2.
`CN(C(=O)c1cccc(NC(=O)Cc2ccc(NC(=O)C3CCN(C(=O)C4CC4)CC3)cc2)c1)C1CCC1` gave DENV2 CPE rescue 10, Rtt109 HAT inh -2, N-glyco inh 2 and PglD inh 3.
Screening COCC(=O)Nc1ccc2c(c1)OC[C@@H](C)N(C(=O)C1CCCC1)C[C@@H](C)[C@H](OC)CN(C)C2=O returned PglD inh 0.
`C[C@@H]1CN([C@H](C)CO)C(=O)c2cc(NS(=O)(=O)c3cccs3)ccc2O[C@@H](C)CCCCO[C@H]1CN(C)Cc1ccc2c(c1)OCO2` gave DENV2 CPE rescue 55* and PglD inh 1.
Screening O=S1(=O)OCCC(c2ccccc2)N1Cc1ccccc1 (centres undefined) returned DENV2 CPE rescue 17, Rtt109 HAT inh -5, N-glyco inh -1 and PglD inh 4.
`O=C(CN1CCOCC1)N1CCCCN2[C@H](C1)[C@H](c1ccc(C#Cc3ccccc3F)cc1)[C@@H]2CO` gave DENV2 CPE rescue 43* and PglD inh 4.
For NCC[C@H]1CC[C@H](NC(=O)C2CCCC2)[C@@H](CO)O1 the results were DENV2 CPE rescue 0 and PglD inh 2.
CCCN(C)C[C@@H]1OCCCC[C@H](C)Oc2ccc(NC(=O)Cc3ccccc3)cc2C(=O)N([C@@H](C)CO)C[C@@H]1C was read as DENV2 CPE rescue 35* and PglD inh -1.
Screening C=CCOc1ccc(CNCCO)cc1OCC returned DENV2 CPE rescue 5, Rtt109 HAT inh 6, N-glyco inh 1 and PglD inh -4.

High-throughput results deposited in PubChem by Broad Institute.
